Laboratory results as given in PubChem BioAssay (NCATS).
Several values for one entry are separate records, joined by “and”; a condition that tells them apart may be missing. Equal entries are not always repeated. Inconclusive results are not listed. Activity calls are given as the source filed them. Unless noted, calls follow the shape of the dose curve; as a rule, active = well fitted curve in the direction sought with a large enough effect; inconclusive = small, poorly fitted or top-dose-only effect, or another doubt; inactive = no such curve, though single readings can be large; an effect the other way counts as inactive or inconclusive.

Assays:
[1] = Validation screen for small molecules that induce DNA re-replication in SW480 colon adenocarcinoma cells (AID 504364); settings: DNA re-replication phenotype (high-content imaging); series mostly up to 46.1 µM; also: potency is read from the fitted curve at half-maximal effect
Method in brief: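 Cells are treated 48 hr with test compound, stained 40 min with Hoechst at 37 C, and scanned for nuclear fluorescence; compounds inducing re-replication increase nuclei with elevated intensity.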

[2] = target: Peptidyl-prolyl cis-trans isomerase NIMA-interacting 1 (Homo sapiens) (UniProt Q13526); experiment: qHTS Validation Assay to Find Inhibitors of Pin1 (AID 504536; active = well fitted inhibition curve with a large enough effect in the polarisation, with a control signal flat, not every such curve was filed as active; the % refers to the polarisation; also: potency is read from the fitted curve at half-maximal effect); settings: Pin1 fluorescence polarization peptide binding assay; series mostly up to 57.5 µM
Chain of Peptidyl-prolyl cis-trans isomerase NIMA-interacting 1 (Homo sapiens) (Q13526 whole entry, looked up): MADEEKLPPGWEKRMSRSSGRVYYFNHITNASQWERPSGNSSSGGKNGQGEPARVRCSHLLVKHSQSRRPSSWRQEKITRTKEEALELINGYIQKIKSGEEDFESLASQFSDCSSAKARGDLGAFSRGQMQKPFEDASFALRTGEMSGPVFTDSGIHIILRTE
Method in brief: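 Fluorescence polarization competition: compounds (titration) displace HiFluor-488-labeled Pin1-1b peptide from Pin1 (0.3 uM final) in pH 7.5 HEPES buffer with DTT, 10 min at room temperature; %Activity normalized to no-enzyme wells, curves fitted.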

[3] = target: Phosphoglycerate kinase, glycosomal (Trypanosoma brucei brucei) (UniProt P07378); experiment: qHTS Validation Assay to Find Inhibitors of Phosphoglycerate Kinase (AID 504547); settings: enzymatic PGK inhibition, coupled luminescence read-out; series mostly up to 57.5 µM;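 also: control wells lack PGK and mark full inhibition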
Chain of Phosphoglycerate kinase, glycosomal (Trypanosoma brucei brucei) (P07378 whole entry, looked up): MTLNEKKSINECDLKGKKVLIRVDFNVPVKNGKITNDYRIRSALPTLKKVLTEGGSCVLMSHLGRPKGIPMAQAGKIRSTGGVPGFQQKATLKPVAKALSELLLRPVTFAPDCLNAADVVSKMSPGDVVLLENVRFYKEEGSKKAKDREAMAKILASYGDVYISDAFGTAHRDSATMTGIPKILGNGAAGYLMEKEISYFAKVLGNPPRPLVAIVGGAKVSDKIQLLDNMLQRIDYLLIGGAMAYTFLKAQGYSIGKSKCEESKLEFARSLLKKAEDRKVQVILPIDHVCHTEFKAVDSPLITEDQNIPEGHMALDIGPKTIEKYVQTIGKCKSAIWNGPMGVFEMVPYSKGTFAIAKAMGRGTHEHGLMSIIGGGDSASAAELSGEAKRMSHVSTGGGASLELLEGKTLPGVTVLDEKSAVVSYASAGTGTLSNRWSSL
Method in brief: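 Inhibition of the enzyme is judged by a Kinase-Glo Plus luminescent signal following a one-hour incubation at room temperature. Because 1,3-BPG is unstable, it is made in situ by GAPDH at 100nM final; no-PGK wells define the baseline.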

[4] = target: Ubiquitin carboxyl-terminal hydrolase 1 (Homo sapiens) (UniProt O94782); experiment: Inhibitors of USP1/UAF1: Pilot qHTS (AID 504865); settings: purified USP1/UAF1, Ub-rhodamine cleavage fluorescence; series mostly up to 114 µM; also: nearly all actives have a fitted effect of over 35% in size; also: potency is read from the fitted curve at half-maximal effect
Chain of Ubiquitin carboxyl-terminal hydrolase 1 (Homo sapiens) (O94782 whole entry, looked up): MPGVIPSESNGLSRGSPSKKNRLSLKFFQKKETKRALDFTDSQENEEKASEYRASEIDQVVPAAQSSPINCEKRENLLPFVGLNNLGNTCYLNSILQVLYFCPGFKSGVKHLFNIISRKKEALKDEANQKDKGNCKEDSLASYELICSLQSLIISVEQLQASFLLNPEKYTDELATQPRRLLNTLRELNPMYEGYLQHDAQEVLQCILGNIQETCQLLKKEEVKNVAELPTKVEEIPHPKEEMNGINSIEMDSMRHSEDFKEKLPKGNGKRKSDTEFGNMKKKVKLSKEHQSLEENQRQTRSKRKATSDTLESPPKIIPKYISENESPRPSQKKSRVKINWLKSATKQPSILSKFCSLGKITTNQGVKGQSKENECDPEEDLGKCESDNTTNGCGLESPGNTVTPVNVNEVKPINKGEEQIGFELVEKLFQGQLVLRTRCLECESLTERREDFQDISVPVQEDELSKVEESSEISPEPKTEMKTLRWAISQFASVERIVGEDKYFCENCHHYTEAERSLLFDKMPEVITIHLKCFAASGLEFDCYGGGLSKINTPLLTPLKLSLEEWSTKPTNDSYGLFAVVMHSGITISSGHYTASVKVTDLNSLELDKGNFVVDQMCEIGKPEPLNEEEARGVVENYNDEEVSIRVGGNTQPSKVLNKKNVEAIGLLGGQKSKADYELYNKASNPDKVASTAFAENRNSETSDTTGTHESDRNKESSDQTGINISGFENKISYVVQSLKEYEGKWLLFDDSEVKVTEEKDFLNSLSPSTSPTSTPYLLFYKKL
Method in brief: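 Enzyme-free wells gave the negative control, while test wells held 1nM USP1/UAF1 preincubated with compound for 15 min at room temperature. Ub-Rho at 150nM final started the reaction, and fluorescence at 480/540 nm was recorded kinetically.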

[5] = qHTS for Inhibitors of ATXN expression: Validation of Cytotoxic Assay (AID 588349); settings: cytotoxicity counter-screen for ATXN expression inhibitors, cell viability; series mostly up to 57.1 µM;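 also: cells exposed to compound for 72 hr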; also: potency is read from the fitted curve at half-maximal effect
Method in brief: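 HEK293, compound dose series, 72 hr / 37 degrees C; viability via CellTiter Glo (intracellular ATP).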

[6] = qHTS for Inhibitors of ATXN expression: Validation (AID 588378); settings: cell-based ATXN2 expression reporter assay, luminescence; series mostly up to 57.1 µM; also: nearly all actives have a fitted effect of over 75% in size; also: potency is read from the fitted curve at half-maximal effect
Method in brief: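 After a 2 h attachment and 24 h compound incubation, HEK293-ATXN2-FFLuc wells are read for fluorescence at 405 nm excitation/525 nm emission as a viability measure, then for Bright-Glo luminescence reflecting ATXN2 expression.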

[7] = target: phosphoglycerate mutase (Leishmania major) (UniProt Q4Q090); experiment: qHTS Validation Assay to Find Inhibitors of Phosphoglycerate Mutase (AID 504548); settings: biochemical enzyme activity; Potency: inhibition qHTS; series mostly up to 57.5 µM;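 also: end-point luminescence from Kinase-GloPlus after the PGAM reaction; % is scaled to controls: 0 for no effect and ±100 for the full control effect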
Chain of phosphoglycerate mutase (Leishmania major) (Q4Q090 1-553): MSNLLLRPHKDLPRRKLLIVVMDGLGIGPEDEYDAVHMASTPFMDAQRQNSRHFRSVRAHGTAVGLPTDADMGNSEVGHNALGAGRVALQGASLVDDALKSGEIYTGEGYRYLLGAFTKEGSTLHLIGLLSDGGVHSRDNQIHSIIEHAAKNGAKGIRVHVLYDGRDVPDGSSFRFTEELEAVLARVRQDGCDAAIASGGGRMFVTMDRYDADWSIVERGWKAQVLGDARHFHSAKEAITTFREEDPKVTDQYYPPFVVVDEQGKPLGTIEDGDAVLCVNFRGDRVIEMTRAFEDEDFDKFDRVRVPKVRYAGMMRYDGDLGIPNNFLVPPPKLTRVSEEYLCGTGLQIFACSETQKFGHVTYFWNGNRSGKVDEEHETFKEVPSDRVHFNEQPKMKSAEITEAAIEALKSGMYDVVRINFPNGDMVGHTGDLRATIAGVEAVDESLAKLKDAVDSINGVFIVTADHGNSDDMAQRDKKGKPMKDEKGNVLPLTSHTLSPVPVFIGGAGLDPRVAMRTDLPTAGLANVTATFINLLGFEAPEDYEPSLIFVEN
Method in brief: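 Inhibition of L. major PGAM was assessed by Kinase-GloPlus luminescence following a 45-minute room-temperature reaction with enzyme at 1.25nM final.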

[8] = target: DNA dC->dU-editing enzyme APOBEC-3G (Homo sapiens) (UniProt Q9HC16); experiment: qHTS for inhibitors of Vif-A3G interactions: Validation (AID 588379); settings: Vif-A3G protein interaction assay; series mostly up to 46.1 µM; also: 0% is about no effect
Chain of DNA dC->dU-editing enzyme APOBEC-3G (Homo sapiens) (Q9HC16 whole entry, looked up): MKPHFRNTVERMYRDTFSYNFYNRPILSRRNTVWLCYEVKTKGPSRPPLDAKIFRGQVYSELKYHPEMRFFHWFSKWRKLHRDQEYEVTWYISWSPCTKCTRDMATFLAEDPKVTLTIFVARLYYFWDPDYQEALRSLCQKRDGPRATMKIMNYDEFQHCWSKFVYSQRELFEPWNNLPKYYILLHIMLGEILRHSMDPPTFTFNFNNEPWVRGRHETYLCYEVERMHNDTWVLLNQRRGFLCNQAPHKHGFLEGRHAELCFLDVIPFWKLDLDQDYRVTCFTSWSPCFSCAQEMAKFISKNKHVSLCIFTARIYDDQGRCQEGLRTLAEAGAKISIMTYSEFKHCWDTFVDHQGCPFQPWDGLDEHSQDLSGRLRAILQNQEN
Method in brief: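 HeLa cells stably expressing Vif and A3G-eYFP, 700 cells/well, incubated overnight at 37 deg C, then exposed to compound overnight at 37 deg C. Inhibition of Vif-mediated degradation read as increased yellow fluorescence (Ex 488/Em 500-530) by laser-scanning cytometry.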

[9] = target: Bile acid receptor (Homo sapiens) (UniProt Q96RI1); experiment: qHTS assay for small molecule antagonists of farnesoid X receptor signaling (AID 588526; calls by dose curve; also: % is scaled to controls: 0 for no effect and ±100 for the full control effect); settings: HEK293T FXR-UAS-bla, beta-lactamase ratio, antagonist mode; series mostly up to 76.7 µM
Chain of Bile acid receptor (Homo sapiens) (Q96RI1 whole entry, looked up): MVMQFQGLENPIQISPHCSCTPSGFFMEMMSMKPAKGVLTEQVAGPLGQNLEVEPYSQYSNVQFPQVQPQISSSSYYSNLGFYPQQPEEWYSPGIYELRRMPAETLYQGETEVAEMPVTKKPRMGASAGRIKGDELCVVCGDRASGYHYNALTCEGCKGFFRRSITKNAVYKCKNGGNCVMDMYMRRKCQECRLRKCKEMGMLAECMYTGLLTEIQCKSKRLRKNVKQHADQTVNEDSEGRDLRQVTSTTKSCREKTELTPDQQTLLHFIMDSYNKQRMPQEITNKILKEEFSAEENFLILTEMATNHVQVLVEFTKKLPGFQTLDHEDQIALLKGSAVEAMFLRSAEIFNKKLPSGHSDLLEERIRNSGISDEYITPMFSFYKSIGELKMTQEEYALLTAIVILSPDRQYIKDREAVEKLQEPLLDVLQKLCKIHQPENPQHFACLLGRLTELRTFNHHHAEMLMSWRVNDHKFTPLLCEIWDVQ
Method in brief: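 Beta-lactamase reporter antagonist mode: HEK293T FXR-UAS-bla cells, titrated compound, CDCA stimulation, 16 h 37 C, CCF4 dye 2 h RT. Data normalized to CDCA 50 uM and DMSO; Hill-fit IC50.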

[10] = qHTS assay for small molecule antagonists of peroxisome proliferator-activated receptor delta signaling (AID 588535; active = well fitted inhibition curve with a large enough effect in the signal ratio, with a control signal flat, not every such curve was filed as active; the % refers to the signal ratio;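 as to max response: cells co-treated with a PPAR-delta agonist as stimulator during compound exposure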); settings: HEK293T PPARd-UAS-bla, beta-lactamase FRET ratio, 18 h; 460 nm channel
Method in brief: (§1)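 Cell-based beta-lactamase assay in antagonist mode: 4000 HEK293T PPAR-delta-UAS-bla cells per well, 5 hr preincubation then 18 hr compound incubation at 37 C. IC50 obtained by Hill equation fitting.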

[11] = target: Peroxisome proliferator-activated receptor delta (Homo sapiens) (UniProt Q03181); experiment: as above; settings: HEK293T PPARd-UAS-bla, beta-lactamase FRET ratio, 18 h; series mostly up to 76.7 µM
Chain of Peroxisome proliferator-activated receptor delta (Homo sapiens) (Q03181 whole entry, looked up): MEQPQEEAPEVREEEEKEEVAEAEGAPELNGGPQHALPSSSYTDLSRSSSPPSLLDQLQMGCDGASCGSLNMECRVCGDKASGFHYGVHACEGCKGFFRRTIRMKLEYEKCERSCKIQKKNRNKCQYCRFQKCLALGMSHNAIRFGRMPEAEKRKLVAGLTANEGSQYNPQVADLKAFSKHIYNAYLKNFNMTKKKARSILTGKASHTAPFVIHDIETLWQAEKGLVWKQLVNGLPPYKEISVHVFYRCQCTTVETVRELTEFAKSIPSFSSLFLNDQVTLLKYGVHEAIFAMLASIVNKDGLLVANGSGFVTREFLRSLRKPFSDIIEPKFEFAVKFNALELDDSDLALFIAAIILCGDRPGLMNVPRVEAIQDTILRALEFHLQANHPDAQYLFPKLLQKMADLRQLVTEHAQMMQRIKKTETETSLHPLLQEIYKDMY
Method in brief: as §1

[12] = target: Peroxisome proliferator-activated receptor gamma (Homo sapiens) (UniProt P37231); experiment: qHTS assay for small molecule agonists of peroxisome proliferator-activated receptor gamma signaling (AID 588536; active = well fitted curve in the direction sought with a large enough effect in the signal ratio, with a control signal flat, not every such curve was filed as active; the % refers to the signal ratio;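 also: 0% = DMSO basal wells and 100% = rosiglitazone at 2 µM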); settings: HEK293 PPARg-UAS-bla, beta-lactamase ratio, 16 h, percent of rosiglitazone response, DMSO as zero; series mostly up to 76.7 µM
Chain of Peroxisome proliferator-activated receptor gamma (Homo sapiens) (P37231 whole entry, looked up): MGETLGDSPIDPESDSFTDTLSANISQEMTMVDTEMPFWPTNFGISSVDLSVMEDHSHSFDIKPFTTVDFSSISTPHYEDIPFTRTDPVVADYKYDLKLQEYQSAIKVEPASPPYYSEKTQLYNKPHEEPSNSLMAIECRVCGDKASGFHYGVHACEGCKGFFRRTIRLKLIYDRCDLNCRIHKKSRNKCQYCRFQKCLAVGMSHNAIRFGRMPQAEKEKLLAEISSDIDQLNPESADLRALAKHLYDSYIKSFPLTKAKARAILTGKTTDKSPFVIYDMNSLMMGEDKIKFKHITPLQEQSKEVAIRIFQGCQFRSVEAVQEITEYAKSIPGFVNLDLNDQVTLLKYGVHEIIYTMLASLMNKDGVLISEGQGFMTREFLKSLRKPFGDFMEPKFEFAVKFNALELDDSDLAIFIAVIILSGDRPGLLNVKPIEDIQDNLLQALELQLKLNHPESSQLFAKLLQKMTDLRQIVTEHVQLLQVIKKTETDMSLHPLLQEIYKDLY
Method in brief: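 HEK293 UAS-bla reporter line, 1% charcoal/dextran FBS; titration, 16 h, 37 C; CCF4 loading 2 h RT; fluorescence 460/530 nm. Normalized to rosiglitazone 2 uM = 100%, DMSO = 0%.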

[13] = target: Peroxisome proliferator-activated receptor gamma (Homo sapiens) (UniProt P37231); experiment: qHTS assay for small molecule antagonists of peroxisome proliferator-activated receptor gamma signaling (AID 588537; active = well fitted inhibition curve with a large enough effect in the signal ratio, with a control signal flat, not every such curve was filed as active; the % refers to the signal ratio;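 also: reporter cells co-stimulated with 50 nM rosiglitazone agonist during compound treatment; % of control where 0% means no effect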); settings: HEK293 PPARg-UAS-bla, beta-lactamase ratio, antagonist mode; series mostly up to 76.8 µM
Method in brief: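 Inhibitors of agonist-stimulated UAS-bla reporter activity were sought in HEK293 cells; rosiglitazone (50 nM) defined full signal and DMSO baseline. Curves fitted to Hill model gave IC50 and efficacy.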

[14] = target: Vitamin D3 receptor (Homo sapiens) (UniProt P11473); experiment: qHTS assay for small molecule antagonists of vitamin D receptor signaling (AID 588541; calls by dose curve;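 also: receptor activated by calcitriol during compound treatment; % is scaled to controls: 0 for no effect and ±100 for the full control effect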); settings: HEK293T VDR-UAS-bla, beta-lactamase ratio, antagonist mode; series mostly up to 76.7 µM
Chain of Vitamin D3 receptor (Homo sapiens) (P11473 whole entry, looked up): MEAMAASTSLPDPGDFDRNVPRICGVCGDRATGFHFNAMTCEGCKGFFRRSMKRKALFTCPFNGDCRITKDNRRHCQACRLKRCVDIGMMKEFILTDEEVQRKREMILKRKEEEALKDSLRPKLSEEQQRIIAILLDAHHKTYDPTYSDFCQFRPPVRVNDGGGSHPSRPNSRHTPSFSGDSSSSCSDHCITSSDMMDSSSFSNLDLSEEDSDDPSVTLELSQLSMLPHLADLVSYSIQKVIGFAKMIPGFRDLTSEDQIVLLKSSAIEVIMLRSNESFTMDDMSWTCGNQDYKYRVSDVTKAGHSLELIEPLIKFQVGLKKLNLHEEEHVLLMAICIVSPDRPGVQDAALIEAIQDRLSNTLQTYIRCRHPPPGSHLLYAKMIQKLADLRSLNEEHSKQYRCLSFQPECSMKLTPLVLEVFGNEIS
Method in brief: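 Antagonist-mode beta-lactamase reporter assay: HEK293T VDR-UAS-bla cells were exposed to titrated compound alongside 1-alpha,25-dihydroxyvitamin D3 at 3 nM final for 16 h. Values were normalized to the 50 nM agonist control and DMSO basal, with IC50 and efficacy from Hill equation fits.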

[15] = target: Glucocorticoid receptor (Homo sapiens) (UniProt P04150); experiment: qHTS assay for small molecule agonists of glucocorticoid receptor signaling (AID 588532; active = well fitted curve in the direction sought with a large enough effect in the signal ratio, with a control signal flat; the % refers to the signal ratio;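 also: 100% = dexamethasone at 0.1 µM and 0% = DMSO only wells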); settings: HeLa MMTV-bla, beta-lactamase ratio, agonist, 18 h; stronger effect = higher value; percent of dexamethasone control, DMSO zero
Chain of Glucocorticoid receptor (Homo sapiens) (P04150 whole entry, looked up): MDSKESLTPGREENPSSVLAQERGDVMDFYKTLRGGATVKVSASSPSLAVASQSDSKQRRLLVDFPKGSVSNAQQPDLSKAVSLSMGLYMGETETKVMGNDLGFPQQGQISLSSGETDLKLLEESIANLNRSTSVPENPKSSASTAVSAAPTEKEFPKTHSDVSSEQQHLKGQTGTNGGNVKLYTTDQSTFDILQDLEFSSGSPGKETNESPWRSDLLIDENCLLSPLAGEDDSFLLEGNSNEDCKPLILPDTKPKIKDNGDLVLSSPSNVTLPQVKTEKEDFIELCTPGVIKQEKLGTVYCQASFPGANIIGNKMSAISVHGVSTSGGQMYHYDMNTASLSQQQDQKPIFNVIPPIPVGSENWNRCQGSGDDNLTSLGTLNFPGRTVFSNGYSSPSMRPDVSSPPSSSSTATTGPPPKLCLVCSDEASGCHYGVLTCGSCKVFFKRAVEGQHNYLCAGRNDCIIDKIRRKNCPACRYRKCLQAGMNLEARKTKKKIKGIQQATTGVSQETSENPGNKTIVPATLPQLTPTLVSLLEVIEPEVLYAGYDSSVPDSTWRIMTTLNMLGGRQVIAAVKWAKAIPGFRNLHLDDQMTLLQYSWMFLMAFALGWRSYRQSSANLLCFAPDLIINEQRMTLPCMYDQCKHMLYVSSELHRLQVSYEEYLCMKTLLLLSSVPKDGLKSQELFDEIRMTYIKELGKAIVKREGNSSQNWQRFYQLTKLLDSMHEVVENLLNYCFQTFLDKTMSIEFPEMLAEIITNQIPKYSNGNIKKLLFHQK
Method in brief: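 Using MMTV-bla HeLa cells in medium with 1% stripped FBS and 25 mM HEPES, compounds were titrated and incubated overnight-length (18 h). Beta-lactamase cleavage of CCF4 was quantified by dual-emission fluorescence.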

NC[C@@H]1O[C@H](C23CC4CC(CC(C4)C2)C3)Cc2c1ccc(O)c2O
inactive: Potency [1] | Potency [2] | Potency [3] | Potency [4]
active: Potency [5] 31.6 µM | Potency [6] 20 µM

Ic1ccc(N2CCN(Cc3c[nH]c4ncccc34)CC2)cc1
active: Potency [4] 50.1 µM
inactive: Potency [1] | Potency [3] | Potency [7]

CN(C)c1nc(N)c(C(=O)N=C(N)N)nc1Cl
inactive: Potency [1] | Potency [2] | Potency [3] | Potency [4] | Potency [5]

CCCCCC(O)c1cccc(OCc2ccc3ccccc3n2)c1 (stereo not drawn)
inactive: Potency [1] | Potency [3] | Potency [7]

C[C@@H](NC(=O)/C(C#N)=C/c1ccc(O)c(O)c1)c1ccccc1
inactive: Potency [1] | Potency [2] | Potency [3] | Potency [4] | Potency [8]

N.N.O=C(O)C1(C(=O)O)CCC1.[Pt]
inactive: Potency [1] | Potency [5]
active: Potency [4] 28.2 µM

N#C/C(=C\c1ccc(O)c(O)c1)C(=O)NCc1ccccc1
inactive: Potency [1] | Potency [3] | Potency [6] | Potency [8]

CN(C)c1ccc(/C=C2\C(=O)Nc3ccccc32)cc1
inactive: Potency [1] | Potency [2] | Potency [3] | Potency [4] | Potency [5] | Potency [6]

CC(C)NCC(O)COc1cccc2ccccc12 (stereo not drawn)
-13.8% and 28.5%: max response [10]
inactive: Potency [1] | Potency [2] | Potency [4] | outcome [9] | Potency [11] | outcome [12] | Potency [13] | outcome [14]

Oc1ccccc1O
inactive: Potency [1] | Potency [2] | Potency [7] | Potency [4] | activation [15] -6.14% | outcome [12]

CCCN(CC1CC1)c1nc(C)nc(Nc2c(Cl)cc(Cl)cc2Cl)c1Cl
inactive: Potency [1] | Potency [2] | Potency [3] | Potency [4] | Potency [5] | Potency [6] | Potency [8]

CN1CCc2cc(NC(=O)Nc3cccnc3)ccc21
inactive: Potency [1] | Potency [2] | Potency [3] | Potency [4] | Potency [5] | Potency [6]

O=c1[nH]c2cc(C(F)(F)F)ccc2n1-c1cc(C(F)(F)F)ccc1O
inactive: Potency [1] | Potency [2] | Potency [3] | Potency [5]

CSc1ccccc1N1CCN(CCCCCC(=O)NC2CCCc3ccccc32)CC1 (stereo not drawn)
inactive: Potency [2] | Potency [3] | Potency [7] | Potency [4]

CC[C@@H](C)[C@H]1O[C@]2(CC[C@H]1C)C[C@@H]1C[C@@H](CC=C(C)[C@@H](O[C@H]3C[C@H](OC)[C@@H](O[C@H]4C[C@H](OC)[C@@H](O)[C@H](C)O4)[C@H](C)O3)[C@@H](C)C=CC=C3CO[C@@H]4[C@H](O)C(C)=C[C@@H](C(=O)O1)[C@]34O)O2
inactive: Potency [2] | Potency [3] | Potency [7]

COc1ccccc1N1CCN(CCCCNS(=O)(=O)c2cccc3c(N(C)C)cccc23)CC1
inactive: Potency [3] | Potency [4]
active: Potency [1] 14.6 µM

O=C(O)/C=C/C(O)c1ccc(Cl)cc1 (stereo not drawn)
inactive: Potency [1] | Potency [3] | Potency [7] | Potency [4] | Potency [5]

O=C(Nc1cccc(C(=O)Nc2ccc(S(=O)(=O)O)c3cc(S(=O)(=O)O)cc(S(=O)(=O)O)c23)c1)Nc1cccc(C(=O)Nc2ccc(S(=O)(=O)O)c3cc(S(=O)(=O)O)cc(S(=O)(=O)O)c23)c1
inactive: Potency [1] | Potency [7] | Potency [5] | Potency [6] | Potency [8]
active: Potency [2] 6.75 µM | Potency [4] 28.2 µM and 12.6 µM

O=C(O)c1cc([N+](=O)[O-])ccc1NCCCc1ccccc1
inactive: Potency [1] | Potency [2] | Potency [3] | Potency [8]

COc1cccc(C(=O)NCCN2CCN(c3ccc(Cl)cc3)CC2)c1
inactive: Potency [1] | Potency [2] | Potency [3] | Potency [4] | Potency [5]

Cn1c(=O)c2[nH]c(-c3ccccc3)nc2n(C)c1=O
inactive: Potency [1] | Potency [2] | Potency [3] | Potency [4] | Potency [5] | Potency [6]

CCCCCCCCCCCCCCCC(=O)NCC(COP(=O)([O-])OCC[N+](C)(C)C)OCC (stereo not drawn)
inactive: Potency [2] | Potency [3] | Potency [7]
active: Potency [4] 79.4 µM

Clc1ccc(N2CCN(Cc3cc4ccccn4n3)CC2)cc1
inactive: Potency [2] | Potency [3] | Potency [7] | Potency [4] | Potency [5] | Potency [6]

CN1CC(=O)N/C1=N/C(=O)Nc1cccc(Cl)c1
inactive: Potency [2] | Potency [3] | Potency [7] | Potency [4] | Potency [5] | Potency [6]

COc1ccc2c(c1)CCC1C2CC[C@@]2(C)C1CC[C@@H]2NCCCCCCN1C(=O)CCC1=O (stereo partly drawn)
inactive: Potency [2] | Potency [3] | Potency [7] | Potency [4]

CN(C)CCCO[C@@H]1[C@H]2OC(C)(C)O[C@H]2O[C@@H]1[C@H](O)CO
inactive: Potency [2] | Potency [3] | Potency [7] | Potency [4] | Potency [5] | Potency [6]

CO/S(=N\S(=O)(=O)c1ccc(Cl)cc1)c1ccc([N+](=O)[O-])cc1 (stereo not drawn)
inactive: Potency [2] | Potency [3] | Potency [7] | Potency [5]
active: Potency [4] 31.6 µM

Cc1cc2c(cc1Cl)N(C(=O)Nc1ccc(Oc3cccnc3C)nc1)CC2
inactive: Potency [2] | Potency [3] | Potency [7]
active: Potency [4] 44.7 µM | Potency [6] 17.8 µM

Nc1nc(Cl)nc2c1ncn2[C@@H]1O[C@H](COP(=O)(O)OP(=O)(O)OP(=O)(O)O)[C@@H](O)[C@H]1O
active: Potency [2] 30.1 µM
inactive: Potency [3] | Potency [7] | Potency [4] | Potency [5] | Potency [6]

NC(=O)C1=CN(C2OC(COP(=O)(O)OP(=O)(O)OC[C@H]3O[C@@H](n4cnc5c(N)ncnc54)[C@H](OP(=O)(O)O)[C@@H]3O)C(O)C2O)C=CC1 (stereo partly drawn)
inactive: Potency [3] | Potency [7] | Potency [4] | Potency [5] | Potency [6]
active: Potency [2] 5.36 µM
